Measurements as given in PubChem BioAssay (NCI).
This is part of a sample that, as a whole, favours compounds with a hit. Of some 83,000 tested, about 20% had one in any assay.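 Treatment: one concentration, 48 hours, 96-well format. Scoring: percent growth, with anything below 10 considered active.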 A number with no mark means an inactive call. Activity calls are given as the source filed them.

Tests used:
Test in all cases: NCI-60 one-dose screen, 48 h (100 = growth as untreated, 0 = no growth, -100 = all killed)
Conditions in all cases: 10 µM unless noted
SK-MEL-2 melanoma = system: SK-MEL-2 melanoma
EKVX NSCLC = system: EKVX NSCLC
SN12C renal = system: SN12C renal
UO-31 renal = system: UO-31 renal
TK-10 renal = system: TK-10 renal
ACHN renal = system: ACHN renal
CAKI-1 renal = system: CAKI-1 renal
A498 renal = system: A498 renal
CCRF-CEM leukemia = system: CCRF-CEM leukemia
MOLT-4 leukemia = system: MOLT-4 leukemia

| Structure (SMILES) | growth (SK-MEL-2 melanoma) | growth (EKVX NSCLC) [%] | growth (SN12C renal) [%] | growth (UO-31 renal) | growth (TK-10 renal) [%] | growth (ACHN renal) [%] | growth (CAKI-1 renal) [%] | growth (A498 renal) | growth (CCRF-CEM leukemia) | growth (MOLT-4 leukemia) |
| --- | --- | --- | --- | --- | --- | --- | --- | --- | --- | --- |
| Oc1c(Cl)cc(Oc2cc(Cl)c(O)c(CN3CCOCC3)c2)cc1CN1CCOCC1 | 88.2% | 90.5 | 95.4 | 71.1% | 95.1 | 84.9 | 78 | 84.7% | 107% | 80.4% |
| O=c1oc2c(cc1-c1ccc([N+](=O)[O-])cc1)C(O)Oc1ccccc1-2 (stereo not given) | 71.6% | 80.7 | 98.4 | 74.5% | 95.8 | 103 | 78.2 | 84.8% | 62.5% | 63.6% |
| COc1ccc(C(=O)COc2cccc(/C=C3\COc4ccc5ccccc5c4C3=O)c2)cc1 | 52.6% | 45.4 | 68.6 | -29.5% (active) | 125 | 143 | 71.9 | 88.8% | 13.3% | 44.4% |
| O=C(O)C1CCN(S(=O)(=O)c2ccc(-c3ccccc3)cc2)CC1 | 5.44% (active) | 103 | 101 | 101% | 133 | 109 | 104 | 104% | 90.1% | 107% |
| O=C(NC1CCS(=O)(=O)C1)c1ccc(C(=O)c2ccccc2)cc1 (stereo not given) | 7.36% (active) | 96.3 | 105 | 76.5% | 137 | 98.1 | 98.2 | 110% | 127% | 109% |
| COc1cc(/C=N/NC(=O)c2ccc(C(F)(F)F)nc2Nc2ccc(Cl)cc2C)ccc1O | 18.8% | 38.4 | 68.6 | 0.291% (active) | 49.7 | 33.4 | 39.6 | -37.9% (active) | 12.6% | -23.6% (active) |
| CCOC(=O)N1CCC(N=C2CSc3nnc(-c4cc(C(F)(F)F)cc(C(F)(F)F)c4)n3N2)CC1 | -22.5% (active) | 31.2 | 28.5 | 34.2% | 14.9 | 30.5 | 55.2 | 22.4% | 6.9% (active) | -2.78% (active) |
| CC1Cc2ccccc2N1C(=O)c1ccc(C(=O)c2ccccc2)cc1 (stereo not given) | 19% | 88.3 | 81.9 | 49.8% | 84.1 | 89.7 | 77.8 | 95.5% | 94.3% | 91.5% |
| CCN(CC)c1ccc(N=C2C=CC(=O)C=C2NC(C)=O)cc1 | 98.6% | 106 | 97.5 | 71% | 95.9 | 83.7 | 105 | 82.1% | 87.6% | 99.5% |
| C=CCNC(=O)/C(=C/c1cccc([N+](=O)[O-])c1)NC(=O)c1ccccc1 | 18.9% | 108 | 103 | 90% | 101 | 94 | 90.6 | 130% | 90.6% | 101% |
| COc1cccc(C2=NN(C(C)=O)C(c3cc(OC)c(OC)c(OC)c3)C2)c1 (stereo not given) | 26.9% | 47.4 | 42.7 | -29.9% (active) | 78.4 | 56.1 | 216 | 71.3% | -7.81% (active) | 9.77% (active) |
| Nc1ccc2c(c1)C(=O)c1cc(Cl)c(Cl)cc1-2 | 95.8% | 74.1 | 90.8 | 49.9% | 113 | 92.1 | 70.4 | 76.5% | 82.8% | 77.1% |
| CC(=O)OC1Oc2cc(C)c(C)cc2-c2oc(=O)c(-c3ccccc3)cc21 (stereo not given) | 17.3% | 40.5 | 43.6 | 16.5% | 13.9 | 34 | 24.8 | -1.55% (active) | -37.8% (active) | -20.4% (active) |
| Nc1ccccc1-c1ccn[nH]1 | 83.5% | 87 | 87.9 | 50.9% | 119 | 70.5 | 68.4 | 103% | 97.4% | 98.7% |
| CC(=O)N1N=C(c2ccc(C(F)(F)F)cc2)CC1c1ccc2c(c1)OCO2 (stereo not given) | 76.2% | 81.4 | 83.5 | 55.9% | 100 | 95.7 | 70.8 | 103% | 83.3% | 77.9% |
| COc1cc(/C=N/NC(=O)c2ccc(C(F)(F)F)nc2Nc2cc(Cl)ccc2C)cc(OC)c1OC | 88.8% | 93.6 | 93.9 | 103% | 119 | 104 | 77.5 | 100% | 51.5% | 61.8% |
| C=C(CN1CCc2c([nH]c3ccccc23)C1)c1ccc(C(=O)Nc2ccon2)cc1 | 75.8% | 80.3 | 93.8 | 30.7% | 131 | 99 | 83.9 | 116% | 81.2% | 77.1% |
| O=C(c1ccc(N2CCOCC2)cc1[N+](=O)[O-])N1CCOCC1 | 17.9% | 18.9 | 145 | 99.4% | 116 | 100 | 20.1 | 104% | 104% | 116% |
| CC(=O)Nc1cc2c3c(cccc3c1)-c1ccccc1-2 | 83.5% | 55.1 | 31.6 | 19.2% | 96.3 | 91.5 | 33.5 | 58.7% | 21.4% | 45.8% |
| Cn1c(=O)c2[nH]c(=S)n(Cc3ccccc3)c2n(C)c1=O | 104% | 125 | 99 | 91.4% | 104 | 96.1 | 111 | 92.8% | 113% | 81.9% |
| O=C1N=C(N2CCOCC2)S/C1=C\c1cn(-c2ccccc2)nc1-c1ccccc1 | 81.7% | 90 | 92.4 | 44.3% | 57.1 | 58.9 | 93.9 | 48% | 92.4% | 116% |
| O=C(Oc1cccc2ccccc12)c1ccccc1C(=O)c1ccccc1 | 97.1% | 80 | 101 | 60.8% | 129 | 95.5 | 88.1 | 70.8% | 16% | 14.8% |
| C=C1CCC2C3(C)COC(c4ccccc4)OC3CCC2(C)C1C/C=C1/C(=O)OCC1OC(C)=O (stereo not given) | 95.1% | 104 | 80.6 | 81.6% | 56.8 | 92.4 | 106 | 103% | 2.16% (active) | 77.1% |
| ICCC(c1ccccc1)(c1ccccc1)c1ccccc1 | 48.7% | 88.4 | 69.7 | 49.6% | 73.5 | 68.9 | 74.9 | 51.7% | 31.6% | 39.4% |
| CCC(=O)Nc1cc2c(cc1Cl)-c1ccccc1C2 | 97.5% | 57.1 | 68.7 | 42.5% | 110 | 87.1 | 83.6 | 83.6% | 72.3% | 82.1% |
| O=C(Nc1ccc2c(c1)C(=O)c1ccccc1-2)c1ccccc1 | 82.4% | 97.4 | 56.9 | 69.7% | 46.9 | 63.8 | 74.7 | 66.4% | 101% | 97.7% |
| CCc1ccc(-c2nc(SCC(=O)NC3CCCCC3)n[nH]2)cc1 | 10.2% | 42.1 | 76.4 | 69.8% | 88.8 | 64.2 | 85.9 | 86.4% | 55.3% | 61.6% |
